Data on 33 compounds can be found in ChEMBL document CHEMBL3433997, “St. Jude Leishmania screening dataset” (2016).

In general, inhibition refers to the drop in the measured response relative to a control, in per cent.

Common to all, as to format: functional
The target in test [1] is Solute carrier family 2, facilitated glucose transporter member 1 (Homo sapiens) (UniProt P11166). The test is described as follows: ST_JUDE_LEISH: Cytotoxicity at 2uM final concentration against transgenic Leishmania Mexicana promastigotes LmGLUT1 that are glucose transport deficient and complemented with the human glucose transporter GLUT1. Activity is measured by DNA content using SYBR green in vitro.

Test [2] has as its target Hexose transporter 1 (Plasmodium falciparum) (UniProt O97467). Description: ST_JUDE_LEISH: Cytotoxicity at 2uM final concentration against transgenic Leishmania Mexicana promastigotes LmPfHT that are glucose transport deficient and complemented with the Plasmodium falciparum hexose transporter. Activity is measured by DNA content using SYBR green in vitro.
Test [3] deals with Glucose transporter (Leishmania mexicana) (UniProt O61059). Description: ST_JUDE_LEISH: Cytotoxicity at 2uM final concentration against transgenic Leishmania Mexicana promastigotes LmGT2 that are glucose transport deficient and complemented with the L. Mexicana glucose transporter 2. Activity is measured by DNA content using SYBR green in vitro.

Solute carrier family 2, facilitated glucose transporter member 1 (Homo sapiens), sequence (P11166 whole entry): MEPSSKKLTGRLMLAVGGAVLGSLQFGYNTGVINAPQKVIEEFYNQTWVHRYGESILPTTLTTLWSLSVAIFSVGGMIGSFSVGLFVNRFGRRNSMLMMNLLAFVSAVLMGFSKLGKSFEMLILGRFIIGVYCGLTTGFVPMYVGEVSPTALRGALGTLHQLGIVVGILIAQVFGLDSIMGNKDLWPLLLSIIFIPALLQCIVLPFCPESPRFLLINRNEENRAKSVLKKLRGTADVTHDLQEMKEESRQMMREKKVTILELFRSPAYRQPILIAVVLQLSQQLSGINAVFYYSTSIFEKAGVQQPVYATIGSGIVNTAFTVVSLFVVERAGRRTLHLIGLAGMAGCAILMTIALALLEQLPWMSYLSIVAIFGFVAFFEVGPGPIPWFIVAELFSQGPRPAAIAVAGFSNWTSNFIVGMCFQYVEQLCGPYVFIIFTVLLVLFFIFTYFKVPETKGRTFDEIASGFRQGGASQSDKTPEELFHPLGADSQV

`Cn1nccc1C(=O)NCCNCc1cccc(-c2cccc(-c3nc4cc(F)ccc4[nH]3)c2)c1`: the inhibition in test [1] amounted to 3.43%; in test [2] it was 3.28%; in test [3], 1.11%.
`CCCCc1cc(NCC)nc(Nc2ccc(OC)cc2)n1`: the inhibition in test [1] stood at 20.3%; in test [2], 10.1%; in test [3], 5.43%.
Consider `CCc1c(CCNCCCCCNCCc2ccc(OC)c(OC)c2CC)ccc(OC)c1OC`, for which the figures for the inhibition in test [1], in test [2] and in test [3] were 3.35%, 5.75% and 4.72%, respectively.
Consider `CC(=O)Nc1ccc(OCCN(Cc2ccccc2C(F)(F)F)c2ccc(C#N)c(C(F)(F)F)c2)cc1`, for which the inhibition came to 18.7% in test [1], 16% in test [2] and 28.2% in test [3].
In the same order, the values of `CN1CCC(N2CCN(Cc3cccc(-c4ccc(-c5nc6cc(F)ccc6[nH]5)cc4)c3)CC2)CC1` are 2.43%, 3.05% and 2.66%.
With `Nc1c2ccccc2nc2cc(Cl)ccc12`, the inhibition in test [1] amounted to 3.29%; in test [2], 1.91%; in test [3], 1.91%.
Regarding `O=C(C=Cc1ccc(Cl)c(Cl)c1)NCCCCCN1CCC(CCCNC(=O)c2sc3ccccc3c2Cl)CC1`, the values for the inhibition in test [1], in test [2] and in test [3] were 2.7%, 0.72% and 1.61%, respectively.
On to `Cc1sc2nc(CSc3ccccc3)nc(N3CCN(CC(=O)NC4CC4)CC3)c2c1C`, for which the results for the inhibition in test [1], in test [2] and in test [3] were -0.96%, -2.01% and -1.85%, respectively.
Consider `Cc1ccc(C(=O)Nc2cccc(CN3CCCN(Cc4ccc(O)cc4)CC3)c2)s1`, for which the inhibition is -2.38% in test [1], 0.41% in test [2] and 2.88% in test [3].
Take `Cc1ccc(F)c(OCC2CCCN(c3ccc(C(=O)NC4CC4)cn3)C2)c1` (centres undefined): the results for the inhibition in test [1], in test [2] and in test [3] were 3.46%, 4.3% and 2.18%, respectively.
As for `Cc1cc(N[C@@H](CC(C)C)C(=O)Nc2ccccc2)nc(NCC2CCCCC2)n1`, the inhibition in test [1] came to 10.2%; in test [2], 9.8%; in test [3] it was 5.12%.
On to `Nc1nc2c(cnn2CCCCCCCP(=O)(O)O)c(=O)[nH]1`, for which the values for the inhibition in test [1], in test [2] and in test [3] were -0.8%, 0.25% and -0.36%, respectively.
On to `CC(C)C[C@H](Nc1ccnc(NCC2CCCCC2)n1)C(=O)NCCc1ccccc1`, for which the inhibition in test [1] is 3.1%; in test [2], 0.57%; in test [3], 0.72%.
As to `Cn1nccc1C(=O)NCCNCc1ccc(-c2ccc(-c3nc4cc(C(F)(F)F)ccc4[nH]3)s2)cc1`, the inhibition in test [1] was 0.47%; in test [2], -0.52%; in test [3] it was 0.87%.
In the same order, the values of `c1ccc(CN2CCN(c3cc(-c4cncc(-c5ccccc5)c4)nc(-c4ccccc4)n3)CC2)cc1` are 1.99%, 2.26% and 1.99%.
In the case of `COc1ccc(O)c(C(=O)NCCc2ccc(OC)c(-c3ccc(C(C)(C)C)cc3)c2)c1`, the inhibition amounted to 4.08% in test [1], 5.01% in test [2] and 4.69% in test [3].
In the same order, the values of `COc1ccc(-n2cc(CNCCCn3ccnc3)c(-c3cccc(F)c3)n2)cc1` are 1.74%, 2.48% and -5.03%.
As to `CN(C)CCOc1cc(NC(=O)Nc2ccc(-c3ccncc3)c(Cl)c2)ccc1I`, the values for the inhibition in test [1], in test [2] and in test [3] were 2.24%, 1.09% and 1.54%, respectively.
Regarding `COc1ccc(-c2cccc(NC(=O)c3ccc(F)cc3)c2)cc1CNC(C)C`, the inhibition in test [1] amounted to 1.85%; in test [2] it was 3.31%; in test [3], 3.19%.
The corresponding values for `Clc1cc(Nc2ccnc3ccc(Br)cc23)ccc1Oc1ccc(Cl)c2ccccc12` are 3.45%, 3.8% and 2.81%.
In the same order, the values of `CCOC(=O)c1ccc(NC(=O)Nc2cccc(-c3cccc(-c4nc5cc(F)ccc5[nH]4)c3)c2)cc1` are 0.68%, 2.75% and 3.67%.
As to `O=S(=O)(NC1CCCCN(Cc2ccccc2O)C1)c1ccc(C(F)(F)F)cc1` (centres undefined), the inhibition in test [1] worked out at 1.87%; in test [2], 4.93%; in test [3], 0.86%.
As for `COc1ccc(Nc2nc(=Nc3ccccc3)nc(NN=Cc3cc(Cl)ccc3O)[nH]2)cc1`, the inhibition is 1.37% in test [1], 2.04% in test [2] and 1.08% in test [3].
As for `CCC(ON1C(N)=NC(N)=NC1(C)C)c1ccc(Cl)cc1` (centres undefined), the inhibition was 6.11% in test [1], 8.81% in test [2] and 10.4% in test [3].
In the same order, the values of `CCCCNC(=O)[C@H](CC1CCCCC1)NC(=O)c1ccc(O)c(-c2ccc(OC)cc2)c1` are 2.45%, 2.88% and 4.23%.
Regarding `Nc1nc(N)c2cc(N(Cc3ccccc3)Cc3ccccc3)ccc2n1`, the results for the inhibition in test [1], in test [2] and in test [3] were 16.1%, 17.2% and 10.8%, respectively.
On to `O=C(NCCc1ccccc1)N(Cc1ccccc1-c1ccc(CNC2CCCC2)cc1)C1CCN(Cc2ccccc2)CC1`, for which the inhibition was 7.74% in test [1], 7.15% in test [2] and 5.58% in test [3].
As for `CC(Cc1ccc(Cl)cc1)Nc1nc(NC2CCCC2)nc(N2CCC(C#N)(c3ccccc3)CC2)n1` (centres undefined), the values for the inhibition in test [1], in test [2] and in test [3] were 8.45%, 5.49% and -0.98%, respectively.
In the same order, the values of `CC1(C)[C@H]2CC[C@@H](CNc3nc(NCCc4c[nH]cn4)nc(Nc4ccc5c(c4)OCO5)n3)[C@@H]1C2` are 2.49%, 0.99% and 0.68%.
Take `COc1cc(-c2cc3cc(Cl)c(Cl)cc3[nH]2)ccc1C(=O)NCCC1CCCN1C` (centres undefined): the inhibition in test [1] is -0.78%; in test [2] it was -0.94%; in test [3], -1.26%.
On to `O=C(NCCCCN1CCC(c2cccc3ccccc23)CC1)c1ccc(-c2ccc(C(F)(F)F)cn2)cc1`, for which the inhibition was 2.62% in test [1], 3.84% in test [2] and 1.69% in test [3].
With `O=C(Nc1ccc(-c2ccc(-c3nc4ccccc4[nH]3)s2)cc1)Nc1ccc(F)c(F)c1F`, the results for the inhibition in test [1], in test [2] and in test [3] were 0.57%, -1.5% and -0.77%, respectively.
For the compound `CCCC1(NC[C@@H](O)[C@H](Cc2ccccc2)NC(=O)c2cc(NCC)cc(N3CCCCS3(=O)=O)c2)CCC1`, the inhibition in test [1] was 4.81%; in test [2], 2.33%; in test [3] it was 2.83%.
